Shiga inhibitor – inhibitors of Shiga toxin in Vero cells | 290,000 compounds, 9.2% hits | inhibition, % at 38.7 µM | AID 2315 | Vero cells, Shiga toxin protein synthesis inhibition reporter; in the data active = inhibition mostly above about 28%, no sharp cut-off; inactive = mostly below about 43%
Cycloheximide cs – affects cycloheximide protein synthesis inhibition readout, counter-screen; cell reporter, cycloheximide protein synthesis inhibition counterscreen; max response, %; 300,000 compounds, 12% hits; AID 2314; in the data active = max response mostly above about 13%, no sharp cut-off; inactive = mostly below about 14%; note: read at 38.3 µM for the half of the compounds with a filed dose
Marburg entry inh – Marburg virus entry inhibition; 300,000 compounds, 1.8% hits; Marburg virus pseudotyped entry inhibition, cell reporter; Potency, µM (series often up to 37.8 µM), usual class: inhibitors; calls by dose curve; tested in HEK293 cells
Lassa entry inh – inhibitors of Lassa virus binding or cell entry; Lassa virus pseudotype entry inhibition, cell reporter; Potency, µM (series often up to 37.9 µM), actives largely listed as inhibitors; 300,000 compounds, 1.2% hits; AID 540256; calls by dose curve; tested in HEK293 cells; note: nearly all actives have a fitted effect of over 50% in size
FMDV antiviral – antivirals against foot and mouth disease virus. FMDV antiviral cell-based qHTS. Potency, µM (highest dose often 57.9 µM), usual class: inhibitors. 410,000 compounds, 1.2% hits; calls by dose curve; tested in HEK293T cells; note: read-out not given here; nearly all actives have a fitted effect of over 45% in size
HCV inhibitor – blocks hepatitis C virus. Huh7.5.1 HCVcc-Cre infection, luciferase reporter, 44 h. Potency, µM (highest dose often 41.8 µM), usual class: inhibitors. 340,000 compounds, 3.4% hits. AID 651820; active = well fitted inhibition curve with a large enough effect; inconclusive = small, poorly fitted or top-dose-only effect, or another doubt; inactive = no such curve, though single readings can be large or run the other way
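Seed cells (1,000/well) for 4 h; treat with compound and infect with HCVcc-Cre, moi about 0.5. Incubate 44 h, then detect luciferase activity.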
Hits are given with their value; - = inactive; ? = inconclusive; . = no result shown; [ ] = dose if it differs, or a comment. This is a sample that favours compounds with a hit; in the whole collection about 13% have one here.

SMILES	Shiga inhibitor	Cycloheximide cs	Marburg entry inh	Lassa entry inh	FMDV antiviral	HCV inhibitor
CCOC(=O)c1ccccc1NC(=O)c1cccs1	-	-	-	-	-	?
COCc1cc(C)nc2sc(C(=O)Nc3ccc(C(C)=O)cc3)c(N)c12	.	.	?	-	-	.
CCOc1ccc(CNC(=O)CCS(=O)(=O)c2ccc3c(c2)NC(=O)CO3)cc1OC	-	-	.	.	-	-
COc1ccc(C(C[N+](=O)[O-])C2(c3ccc(OC)c(OC)c3)C(=O)c3ccccc3C2=O)cc1 (stereo unspecified)	-	-	11µM	16µM	-	?
O=C(CN1CCCCCC1)Nc1ccc([N+](=O)[O-])cc1Br	-	-	-	-	-	-
CN1CC=C2C(C#N)=C(N)C(C#N)(C#N)[C@H](c3ccoc3)[C@H]2C1	-	-	-	-	-	-
O=C(CCC1N=C2c3ccccc3N=C(SCc3ccccc3Cl)N2C1=O)N1CCN(c2ccccc2)CC1 (stereo unspecified)	.	.	-	-	-	.
Cc1ccc(C(=O)Nc2ccc(N3CCN(C)CC3)nc2)cc1	-	32.1	-	-	-	-
COc1cc(CNCCO)ccc1OCC(=O)Nc1ccc(Br)cc1	-	24	-	-	-	5.6µM
Cc1ccc2c(c1)nnn2C1CCN(S(=O)(=O)c2cccc(S(=O)(=O)N(C)C)c2)CC1	-	-	?	?	17.8µM	10µM
Cc1cccc(OC(=O)c2snnc2C)c1C	.	.	-	-	-	.
C=C1C(=O)C23C(O)C1CCC2C12CCCC(C)(COC(C)=O)C1C(O)C3(O)OC2 (stereo unspecified)	.	.	?	11µM	3.5µM	3.5µM
Cc1cccc(C(=O)Nc2ccc(N3CCN(c4ccc(C(F)(F)F)cn4)CC3)nc2)c1	-	-	-	-	-	-
Fc1ccc(COc2ccc(Br)cc2CNCc2ccncc2)cc1	-	-	?	-	?	10µM
CCc1ccccc1Nc1nc(N)nc(CSc2nnc3ccccn23)n1	-	-	?	-	-	-
Cn1nc(-c2ccc(OCC(=O)NCC3CCCO3)cc2)c2ccccc2c1=O (stereo unspecified)	-	-	?	-	?	?
CCOc1cc(CNCCCN2CCOCC2)ccc1OCC(=O)Nc1cccc2ccccc12	-	-	?	15µM	-	14µM
COCC(=O)N(Cc1cc2cc(OC)ccc2[nH]c1=O)c1ccc(C)cc1	-	-	-	-	-	-
Fc1ccc(COc2cccc(CNCc3ccncc3)c2)cc1	-	-	6.31µM	-	-	?
Cc1ccc2c(c1)nnn2C1CCN(S(=O)(=O)c2ccc3ccccc3c2)CC1	-	-	-	?	?	?
Cc1cc(C)c2c(N)c(C(=O)Nc3nccs3)sc2n1	-	-	?	?	-	-
O=C(Nc1ccc2c(c1)oc1ccc(S(=O)(=O)N3CCCC3)cc12)C1CC1	-	-	-	11.6µM	.	?
CN(C)C(=O)Oc1ccc(-c2cn3cc(Cl)ccc3n2)cc1	55	50	?	?	-	-
COc1ccc(/C=C/C(=O)c2ccc([N+](=O)[O-])o2)cc1OC	.	.	.	.	35µM	5.6µM
COc1cc2c(cc1NC(=O)C(C)N1CCN(S(=O)(=O)c3ccccc3[N+](=O)[O-])CC1)oc1ccccc12 (stereo unspecified)	55	27	?	-	-	?
SMILES	Shiga inhibitor	Cycloheximide cs	Marburg entry inh	Lassa entry inh	FMDV antiviral	HCV inhibitor
Cc1ccc(Nc2nc(C(N)=O)c(NC(=O)c3ccccc3Br)s2)cc1	.	.	.	-	-	.
Cc1cc(C(=O)N/N=C/c2ccc3ccccc3c2)n[nH]1	30	23	.	.	-	-
Nc1ccc(C#Cc2ccc3c(=O)c4ccccc4oc3c2)cc1	28	37	.	.	-	?
Cc1cc(C)cc(N(C(=O)CCC(=O)Nc2cc(C)on2)C(C(=O)NC2CCCC2)c2ccco2)c1 (stereo unspecified)	-	-	11µM	?	-	?
CCOc1ccc(CCNC(=O)Cc2ccc(NC3=NC4CS(=O)(=O)CC4S3)cc2)cc1 (stereo unspecified)	-	-	.	.	-	-
COc1cc(CNCCCN2CCOCC2)ccc1OCC(=O)Nc1cccc(C(F)(F)F)c1	-	-	?	?	-	10µM
O=C(COc1ccccc1O)NNc1ccccc1	-	-	-	?	-	-
Cc1cc(C(=O)N/N=C/c2cccc(OC(=O)c3ccco3)c2)n[nH]1	-	46	?	-	-	-
CN(C)C(=O)Oc1cccc(-c2cn3cc(Cl)ccc3n2)c1	58	43	-	-	-	?
CCOC(=O)C1=C(C)NC(=O)NC1c1cccc(O)c1 (stereo unspecified)	-	-	-	-	-	-
CN(C)c1ccc(CNn2cnnc2SCc2ccccc2F)cc1	37	25	-	-	-	-
CCOC(=O)C(C#N)=CN1CCN(C(=O)CCCl)c2ccccc21	.	.	-	-	-	-
O=C(COc1ccc(Br)cc1CNCCCN1CCOCC1)Nc1ccccc1	-	-	?	?	-	?

Screening results from PubChem.
